According to PubChem BioAssay AID1159580 (chemical genetic matrix, 2015):
About 2,000 (36%) of roughly 5,500 compounds were called active. Roughly 18% stayed inconclusive and do not appear here. Cut-off read from the data, not from the text of the source: active = normalized growth mostly below about 0.91 (no sharp cut-off); inconclusive = no clear call, values can overlap the other calls; inactive = mostly above about 0.92. The list shows a part of the results.

Assay: chemical genetic growth profiling, strain panel (AID 1159580);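 note: tested at 20 µM; growth read once vehicle control cultures reached saturation at 30 °C; 1 = growth at the plate median or of vehicle wells; lower values mean less growth of the strain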
Details: growth OD

Measured: normalized growth

CN1C(CC(=O)c2ccccc2)CCCC1CC(O)c1ccccc1 (configuration not stated)
inactive: S. cerevisiae deletion strains, locus YJR075W, strain HOC1, active compounds read low 0.998 | S. cerevisiae deletion strains, locus YKL009W, strain mrt4, active compounds read low 0.994 | S. cerevisiae deletion strains, locus YKL068W, active compounds read low 0.994 | S. cerevisiae deletion strains, locus YKL085W, strain MDH1 (second series), active compounds read low 0.989 | S. cerevisiae deletion strains, locus YKL085W, strain MDH1, active compounds read low 0.989 | S. cerevisiae deletion strains, locus YKL160W, strain elf1, active compounds read low 1 | S. cerevisiae deletion strains, locus YKL190W, strain CNB1, active compounds read low 1.01 | S. cerevisiae deletion strains, locus YKR001C, strain vps1, active compounds read low 1 | S. cerevisiae deletion strains, locus YKR026C, strain gcn3, active compounds read low 0.977 | S. cerevisiae deletion strains, locus YKR091W, strain srl3, active compounds read low 0.975 | S. cerevisiae deletion strains, locus YLL001W, strain dnm1, active compounds read low 0.967 | S. cerevisiae deletion strains, locus YLL026W, active compounds read low 0.98 | S. cerevisiae deletion strains, locus YLL041C, strain sdh2, active compounds read low 0.982 | S. cerevisiae deletion strains, locus YLR027C, strain aat2, active compounds read low 0.965 | S. cerevisiae deletion strains, locus YLR039C, strain RIC1, active compounds read low 1.04 | S. cerevisiae deletion strains, locus YLR058C, strain SHM2, active compounds read low 1.01 | S. cerevisiae deletion strains, locus YLR102C, strain apc9, active compounds read low 0.983 | S. cerevisiae deletion strains, locus YLR113W, strain HOG1, active compounds read low 0.984 | S. cerevisiae deletion strains, locus YLR221C, strain rsa3, active compounds read low 0.99 | S. cerevisiae deletion strains, locus YLR258W, strain gsy2, active compounds read low 0.983 | S. cerevisiae deletion strains, locus YLR262C, strain YPT6 (second series), active compounds read low 0.909 | S. cerevisiae deletion strains, locus YLR262C, strain YPT6, active compounds read low 1.06 | S. cerevisiae deletion strains, locus YLR268W, strain sec22, active compounds read low 0.928 | S. cerevisiae deletion strains, locus YLR320W, strain mms22, active compounds read low 0.979 | S. cerevisiae deletion strains, locus YLR330W, strain CHS5, active compounds read low 1 | S. cerevisiae deletion strains, locus YLR342W, strain FKS1 (second series), active compounds read low 1.03 | S. cerevisiae deletion strains, locus YLR342W, strain FKS1, active compounds read low 0.966 | S. cerevisiae deletion strains, locus YLR357W, strain rsc2, active compounds read low 0.967 | S. cerevisiae deletion strains, locus YLR370C, strain arc18, active compounds read low 0.962 | S. cerevisiae deletion strains, locus YLR371W, strain rom2, active compounds read low 0.984 | S. cerevisiae deletion strains, locus YLR384C, strain iki3, active compounds read low 0.974 | S. cerevisiae deletion strains, locus YLR418C, strain cdc73, active compounds read low 0.957 | S. cerevisiae deletion strains, locus YML016C, strain PPZ1, active compounds read low 1.01 | S. cerevisiae deletion strains, locus YML032C, strain rad52, active compounds read low 0.973 | S. cerevisiae deletion strains, locus YML120C, strain ndi1, active compounds read low 0.977 | S. cerevisiae deletion strains, locus YML124C, strain tub3, active compounds read low 0.988 | S. cerevisiae deletion strains, locus YMR058W, strain fet3, active compounds read low 0.969 | S. cerevisiae deletion strains, locus YMR078C, strain ctf18, active compounds read low 0.991 | S. cerevisiae deletion strains, locus YMR125W, strain sto1, active compounds read low 0.951 | S. cerevisiae deletion strains, locus YMR129W, active compounds read low 0.976 | S. cerevisiae deletion strains, locus YMR205C, strain PFK2, active compounds read low 0.971 | S. cerevisiae deletion strains, locus YMR223W, strain ubp8, active compounds read low 0.993 | S. cerevisiae deletion strains, locus YMR231W, strain pep5, active compounds read low 0.987 | S. cerevisiae deletion strains, locus YMR263W, strain SAP30, active compounds read low 1.01 | S. cerevisiae deletion strains, locus YMR307W, strain GAS1, active compounds read low 1.08 | S. cerevisiae deletion strains, locus YNL067W, strain RPL9B, active compounds read low 0.986 | S. cerevisiae deletion strains, locus YNL071W, strain lat1, active compounds read low 0.975 | S. cerevisiae deletion strains, locus YNL128W, strain TEP1, active compounds read low 1.01 | S. cerevisiae deletion strains, locus YNL153C, strain GIM3, active compounds read low 0.988 | S. cerevisiae deletion strains, locus YNL183C, strain NPR1, active compounds read low 0.924 | S. cerevisiae deletion strains, locus YNL209W, strain ssb2, active compounds read low 0.981 | S. cerevisiae deletion strains, locus YNL233W, strain BNI4, active compounds read low 0.994 | S. cerevisiae deletion strains, locus YNL248C, strain rpa49, active compounds read low 1.01 | S. cerevisiae deletion strains, locus YNL250W, strain rad50, active compounds read low 0.981 | S. cerevisiae deletion strains, locus YNL271C, strain bni1, active compounds read low 0.984 | S. cerevisiae deletion strains, locus YNL298W, strain CLA4, active compounds read low 0.98 | S. cerevisiae deletion strains, locus YNL307C, strain MCK1, active compounds read low 0.992 | S. cerevisiae deletion strains, locus YNL322C, strain KRE1 (second series), active compounds read low 0.985 | S. cerevisiae deletion strains, locus YNL322C, strain KRE1, active compounds read low 1.01 | S. cerevisiae deletion strains, locus YNR049C, strain mso1, active compounds read low 0.973 | S. cerevisiae deletion strains, locus YNR052C, strain pop2, active compounds read low 0.99 | S. cerevisiae deletion strains, locus YOL006C, strain TOP1, active compounds read low 0.939 | S. cerevisiae deletion strains, locus YOL012C, strain htz1 0.951 | S. cerevisiae deletion strains, locus YOL147C, strain pex11, active compounds read low 0.991 | S. cerevisiae deletion strains, locus YOR001W, strain rrp6, active compounds read low 0.997 | S. cerevisiae deletion strains, locus YOR061W, strain CKA2, active compounds read low 1.02 | S. cerevisiae deletion strains, locus YOR069W, strain VPS5, active compounds read low 1.01 | S. cerevisiae deletion strains, locus YOR070C, strain gyp1, active compounds read low 0.971 | S. cerevisiae deletion strains, locus YOR080W, strain dia2, active compounds read low 0.988 | S. cerevisiae deletion strains, locus YOR083W, strain WHI5, active compounds read low 1.01 | S. cerevisiae deletion strains, locus YOR106W, strain vam3, active compounds read low 1 | S. cerevisiae deletion strains, locus YOR136W, strain idh2, active compounds read low 0.993 | S. cerevisiae deletion strains, locus YOR144C, strain elg1, active compounds read low 0.993 | S. cerevisiae deletion strains, locus YOR184W, strain ser1, active compounds read low 0.988 | S. cerevisiae deletion strains, locus YOR231W, strain MKK1, active compounds read low 0.978 | S. cerevisiae deletion strains, locus YOR265W, strain rbl2, active compounds read low 0.973 | S. cerevisiae deletion strains, locus YOR270C, strain vph1, active compounds read low 0.917 | S. cerevisiae deletion strains, locus YOR290C, strain snf2, active compounds read low 0.951 | S. cerevisiae deletion strains, locus YOR316C, strain cot1, active compounds read low 0.99 | S. cerevisiae deletion strains, locus YPL051W, strain arl3, active compounds read low 0.998 | S. cerevisiae deletion strains, locus YPL055C, strain LGE1, active compounds read low 1.01 | S. cerevisiae deletion strains, locus YPL078C, strain atp4, active compounds read low 0.991 | S. cerevisiae deletion strains, locus YPL106C, strain sse1, active compounds read low 0.954 | S. cerevisiae deletion strains, locus YPL240C, strain hsp82, active compounds read low 0.998 | S. cerevisiae deletion strains, locus YPL241C, strain CIN2, active compounds read low 1.01 | S. cerevisiae deletion strains, locus YPL256C, strain CLN2, active compounds read low 0.938 | S. cerevisiae deletion strains, locus YPR119W, strain clb2, active compounds read low 0.992 | S. cerevisiae deletion strains, locus YPR141C, strain kar3, active compounds read low 0.992 | S. cerevisiae deletion strains, locus YPR163C, strain tif3, active compounds read low 0.981 | S. cerevisiae deletion strains, locus YPR167C, strain met16, active compounds read low 0.997 | S. cerevisiae deletion strains, strain wtn01, active compounds read low 0.954 | S. cerevisiae strains, strain wild type, active compounds read low 1.01
